Experimental data reported in PubChem BioAssay (NCATS).
Results filed as inconclusive are left out. Calls of active or inactive are those of the source. Calls come from the whole dose curve; as a rule, active = well fitted curve in the direction sought with a large enough effect; inconclusive = small, poorly fitted or top-dose-only effect, or another doubt; inactive = no such curve, though single readings can be large; an effect the other way counts as inactive or inconclusive.

What was measured:
[1] = Quantitative High-Throughput drug screen in 47 multiple myeloma cell lines against the NCATS MIPE library collection: KMS20_JCRB cell viability assay (AID 1918973); note: nearly all actives have a fitted effect of over 45% in size
Procedure, shortened: (§1)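 qHTS of the MIPE 4.0 collection: 500 myeloma cells/well, 48 h drug exposure at 37C in 5% CO2, then CellTiter-Glo for 5 min at room temperature before luminescence reading.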

[2] = Quantitative High-Throughput drug screen in 47 multiple myeloma cell lines against the NCATS MIPE library collection: KMS21BM_JCRB cell viability assay (AID 1918974); conditions: ATP luminescence, 48 h; viability: at 45.8 µM (top of the series) unless noted
Procedure, shortened: as §1

[3] = Quantitative High-Throughput drug screen in 47 multiple myeloma cell lines against the NCATS MIPE library collection: KMS26_JCRB cell viability assay (AID 1918975); note: nearly all actives have a fitted effect of over 45% in size
Procedure, shortened: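 Luminescent ATP measurement with CellTiter-Glo gives viability, scaled between DMSO-only wells (100%) and media-only wells (0%). Cells, 500 per well, faced library compounds for 48 hours at 37C.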

[4] = Quantitative High-Throughput drug screen in 47 multiple myeloma cell lines against the NCATS MIPE library collection: MMM1_PLB cell viability assay (AID 1918976); note: nearly all actives have a fitted effect of over 35% in size
Procedure, shortened: (§2)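 Readout: median RLU from CellTiter-Glo after 5 min at room temperature. Preceding step was 48 h drug treatment of 500 cells/well at 37 °C, 5% CO2, with DMSO-only and media-only control wells.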

[5] = Quantitative High-Throughput drug screen in 47 multiple myeloma cell lines against the NCATS MIPE library collection: MOLP8_DSMZ cell viability assay (AID 1918977); note: nearly all actives have a fitted effect of over 45% in size
Procedure, shortened: as §2

[6] = Quantitative High-Throughput drug screen in 47 multiple myeloma cell lines against the NCATS MIPE library collection: OCIMY1_PLB cell viability assay (AID 1918979); note: nearly all actives have a fitted effect of over 35% in size
Procedure, shortened: as §2

[7] = Quantitative High-Throughput drug screen in 47 multiple myeloma cell lines against the NCATS MIPE library collection: MM1S_ATCC cell viability assay (AID 1918980); note: nearly all actives have a fitted effect of over 45% in size
Procedure, shortened: as §2

[8] = Quantitative High-Throughput drug screen in 47 multiple myeloma cell lines against the NCATS MIPE library collection: MM1R_ATCC cell viability assay (AID 1918981); note: nearly all actives have a fitted effect of over 35% in size
Procedure, shortened: as §2

[9] = Quantitative High-Throughput drug screen in 47 multiple myeloma cell lines against the NCATS MIPE library collection: LP1_DSMZ cell viability assay (AID 1918982); note: nearly all actives have a fitted effect of over 35% in size
Procedure, shortened: as §2

[10] = Quantitative High-Throughput drug screen in 47 multiple myeloma cell lines against the NCATS MIPE library collection: KMS28PE_JCRB cell viability assay (AID 1918983); note: nearly all actives have a fitted effect of over 35% in size
Procedure, shortened: as §2

[11] = Quantitative High-Throughput drug screen in 47 multiple myeloma cell lines against the NCATS MIPE library collection: L363_DSMZ cell viability assay (AID 1918984); note: nearly all actives have a fitted effect of over 40% in size
Procedure, shortened: as §2

[12] = Quantitative High-Throughput drug screen in 47 multiple myeloma cell lines against the NCATS MIPE library collection: KMS34_JCRB cell viability assay (AID 1918985); note: nearly all actives have a fitted effect of over 40% in size
Procedure, shortened: as §2

[13] = Quantitative High-Throughput drug screen in 47 multiple myeloma cell lines against the NCATS MIPE library collection: OCIMY7_PLB cell viability assay (AID 1918987); note: nearly all actives have a fitted effect of over 65% in size
Procedure, shortened: as §2

[14] = Quantitative High-Throughput drug screen in 47 multiple myeloma cell lines against the NCATS MIPE library collection: OCIMY5_PLB cell viability assay (AID 1918988); note: nearly all actives have a fitted effect of over 65% in size
Procedure, shortened: as §2

[15] = Quantitative High-Throughput drug screen in 47 multiple myeloma cell lines against the NCATS MIPE library collection: OPM1_PLB cell viability assay (AID 1918989); note: nearly all actives have a fitted effect of over 40% in size
Procedure, shortened: as §2

[16] = Quantitative High-Throughput drug screen in 47 multiple myeloma cell lines against the NCATS MIPE library collection: SKMM1_PLB cell viability assay (AID 1919863); conditions: SKMM1 myeloma viability, CellTiter-Glo ATP, 48 h; viability: hits give low values; note: nearly all actives have a fitted effect of over 35% in size
Procedure, shortened: as §2

[17] = Quantitative High-Throughput drug screen in 47 multiple myeloma cell lines against the NCATS MIPE library collection: U266_ATCC cell viability assay (AID 1919864); note: nearly all actives have a fitted effect of over 35% in size
Procedure, shortened: as §2

[18] = Quantitative High-Throughput drug screen in 47 multiple myeloma cell lines against the NCATS MIPE library collection: XG6_PLB cell viability assay (AID 1919865); note: nearly all actives have a fitted effect of over 40% in size
Procedure, shortened: as §2

[19] = Quantitative High-Throughput drug screen in 47 multiple myeloma cell lines against the NCATS MIPE library collection: XG1_PLB cell viability assay (AID 1919866); note: nearly all actives have a fitted effect of over 35% in size
Procedure, shortened: as §2

[20] = Quantitative High-Throughput drug screen in 47 multiple myeloma cell lines against the NCATS MIPE library collection: NCIH929_DSMZ cell viability assay (AID 1918978); note: nearly all actives have a fitted effect of over 35% in size
Procedure, shortened: as §2

Measured: Potency
Potency is the fitted concentration of half-maximal effect.

CC(C)(C)c1cnc(CSc2cnc(NC(=O)C3CCNCC3)s2)o1
active: [1] 0.0743 µM | [2] 0.0662 µM | [3] 0.148 µM | [4] 0.105 µM | [5] 0.0833 µM | [6] 1.66 µM | [7] 0.0662 µM | [8] 0.105 µM | [9] 0.105 µM | [10] 0.132 µM | [11] 0.166 µM | [12] 0.296 µM | [13] 2.35 µM | [14] 0.0743 µM | [15] 0.296 µM | [16] 0.264 µM | [17] 0.118 µM | [18] 0.209 µM | [19] 0.296 µM

C=CC(=O)Nc1cc2c(Nc3ccc(F)c(Cl)c3)ncnc2cc1C#CC(C)(C)N1CCN(C)CC1
active: [1] 0.296 µM | [2] 0.332 µM | [3] 1.66 µM | [4] 5.26 µM | [5] 1.05 µM | [20] 0.833 µM | [6] 4.69 µM | [7] 2.09 µM | [8] 1.32 µM | [9] 9.35 µM | [11] 1.48 µM | [12] 5.26 µM | [13] 0.469 µM | [14] 0.935 µM | [15] 0.833 µM | [16] 13.2 µM | [17] 1.05 µM | [18] 0.296 µM | [19] 0.526 µM

CC(=O)Nc1nc(C)c(-c2ccc(Cl)c(S(=O)(=O)NCCO)c2)s1
active: [1] 1.18 µM | [2] 1.66 µM | [3] 7.43 µM | [4] 5.9 µM | [5] 9.35 µM | [20] 0.833 µM | [6] 11.8 µM | [7] 1.48 µM | [8] 7.43 µM | [9] 3.32 µM | [10] 16.6 µM | [11] 1.18 µM | [13] 0.105 µM | [14] 9.35 µM | [15] 2.96 µM | [17] 6.62 µM | [18] 2.09 µM | [19] 1.66 µM

COc1ccc(OC)c(-c2nnc3ccc(-c4ccc(OC)c(O[C@@H]5CCOC5)c4)nn23)c1
active: [1] 5.26 µM | [2] 7.43 µM | [3] 20.9 µM | [4] 11.8 µM | [5] 9.35 µM | [20] 9.35 µM | [6] 20.9 µM | [7] 7.43 µM | [8] 8.33 µM | [9] 14.8 µM | [10] 14.8 µM | [11] 10.5 µM | [14] 16.6 µM | [15] 8.33 µM | [16] 18.7 µM | [17] 7.43 µM | [18] 8.33 µM | [19] 7.43 µM

Nc1cc(C(F)(F)F)c(-c2cc(N3CCOCC3)nc(N3CCOCC3)n2)cn1
active: [1] 1.18 µM | [2] 0.418 µM | [3] 2.09 µM | [4] 0.526 µM | [5] 1.05 µM | [20] 0.209 µM | [6] 0.469 µM | [7] 0.235 µM | [10] 0.935 µM | [11] 0.209 µM | [12] 0.833 µM | [13] 0.59 µM | [14] 0.187 µM | [15] 1.05 µM | [16] 0.662 µM | [17] 4.69 µM | [18] 0.662 µM | [19] 0.469 µM

O=C(NC1CCNCC1)c1[nH]ncc1NC(=O)c1c(Cl)cccc1Cl
active: [1] 0.469 µM | [2] 0.118 µM | [3] 0.187 µM | [4] 0.418 µM | [5] 0.148 µM | [6] 2.64 µM | [7] 0.105 µM | [8] 0.296 µM | [9] 0.264 µM | [11] 0.469 µM | [12] 0.418 µM | [13] 3.72 µM | [14] 0.0743 µM | [15] 1.87 µM | [16] 0.526 µM | [17] 0.187 µM | [18] 0.469 µM | [19] 0.833 µM

CNC(=O)c1cc(Oc2ccc(NC(=O)Nc3cc(C(C)(C)C)nn3-c3ccc4ncccc4c3)c(F)c2)ccn1
active: [1] 5.9 µM | [2] 4.18 µM | [3] 9.35 µM | [4] 14.8 µM | [5] 4.18 µM | [20] 4.69 µM | [6] 16.6 µM | [7] 11.8 µM | [8] 7.43 µM | [9] 10.5 µM | [10] 9.35 µM | [11] 18.7 µM | [12] 7.43 µM | [13] 6.62 µM | [14] 6.62 µM | [15] 5.26 µM | [16] 14.8 µM | [17] 13.2 µM | [18] 7.43 µM | [19] 7.43 µM

O=C(C=Cc1cccc(S(=O)(=O)Nc2ccccc2)c1)NO
active: [1] 1.91 µM | [2] 0.54 µM | [3] 8.55 µM | [4] 10.8 µM | [5] 2.41 µM | [20] 3.03 µM | [6] 6.79 µM | [7] 1.91 µM | [8] 1.21 µM | [9] 2.7 µM | [11] 0.855 µM | [12] 1.36 µM | [13] 2.15 µM | [14] 1.21 µM | [15] 1.91 µM | [16] 4.29 µM | [17] 2.7 µM | [18] 4.81 µM | [19] 2.41 µM
